Reference: ChEMBL document CHEMBL1961873, “Compounds: GSK PKIS; Assays: Nanosyn kinase panel” (2012)

What was measured:
[1] = target: Protein kinase C gamma type (Homo sapiens) (UniProt P05129); conditions: at 1 µM;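 also: each value is an averaged percent inhibition of the enzyme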
[2] = target: T1, Protein kinase C iota type (Homo sapiens) (UniProt P41743); conditions: at 0.1 µM
T1 sequence (whole entry): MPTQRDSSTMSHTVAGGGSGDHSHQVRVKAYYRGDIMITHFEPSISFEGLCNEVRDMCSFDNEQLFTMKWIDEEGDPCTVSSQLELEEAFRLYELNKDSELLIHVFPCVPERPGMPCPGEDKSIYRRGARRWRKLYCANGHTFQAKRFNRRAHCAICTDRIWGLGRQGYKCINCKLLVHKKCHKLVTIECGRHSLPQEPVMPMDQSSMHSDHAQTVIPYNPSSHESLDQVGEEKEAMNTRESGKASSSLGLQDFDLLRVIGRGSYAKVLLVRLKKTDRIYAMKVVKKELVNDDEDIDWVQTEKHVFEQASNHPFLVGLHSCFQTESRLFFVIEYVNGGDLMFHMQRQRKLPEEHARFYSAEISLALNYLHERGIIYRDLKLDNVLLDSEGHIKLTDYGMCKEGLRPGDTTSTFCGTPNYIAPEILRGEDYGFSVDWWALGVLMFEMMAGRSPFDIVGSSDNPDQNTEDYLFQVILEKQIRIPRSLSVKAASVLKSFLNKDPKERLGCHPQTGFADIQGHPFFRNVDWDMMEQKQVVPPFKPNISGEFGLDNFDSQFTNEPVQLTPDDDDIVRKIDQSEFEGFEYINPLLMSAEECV

[3] = target: T1, Protein kinase C iota type (Homo sapiens); conditions: at 1 µM
[4] = target: Protein kinase C theta type (Homo sapiens) (UniProt Q04759); conditions: at 0.1 µM
Protein kinase C theta type (Homo sapiens), sequence (Q04759 whole entry, looked up): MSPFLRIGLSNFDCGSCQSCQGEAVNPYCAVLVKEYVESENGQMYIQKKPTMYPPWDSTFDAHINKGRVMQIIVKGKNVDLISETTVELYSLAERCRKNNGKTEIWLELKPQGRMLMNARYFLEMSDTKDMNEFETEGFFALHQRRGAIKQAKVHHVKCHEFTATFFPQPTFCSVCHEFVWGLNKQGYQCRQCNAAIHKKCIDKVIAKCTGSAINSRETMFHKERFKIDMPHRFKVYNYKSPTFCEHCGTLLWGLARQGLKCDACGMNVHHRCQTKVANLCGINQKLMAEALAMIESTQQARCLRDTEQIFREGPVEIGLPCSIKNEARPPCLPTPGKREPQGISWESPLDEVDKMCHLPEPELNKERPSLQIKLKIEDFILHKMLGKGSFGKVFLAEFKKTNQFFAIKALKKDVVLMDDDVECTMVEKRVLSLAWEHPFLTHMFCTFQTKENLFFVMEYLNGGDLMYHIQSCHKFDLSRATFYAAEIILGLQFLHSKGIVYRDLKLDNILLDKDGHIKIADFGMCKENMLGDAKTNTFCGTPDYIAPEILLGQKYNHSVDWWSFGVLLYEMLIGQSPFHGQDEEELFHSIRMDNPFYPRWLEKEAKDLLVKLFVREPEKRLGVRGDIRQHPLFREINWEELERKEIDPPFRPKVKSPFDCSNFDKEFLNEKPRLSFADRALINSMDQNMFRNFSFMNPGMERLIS

[5] = target: Protein kinase C theta type (Homo sapiens) (UniProt Q04759); conditions: at 1 µM
[6] = target: Protein kinase C beta type (Homo sapiens) (UniProt P05771); conditions: at 0.1 µM
Protein kinase C beta type (Homo sapiens), sequence (P05771 2-671 limits assumed): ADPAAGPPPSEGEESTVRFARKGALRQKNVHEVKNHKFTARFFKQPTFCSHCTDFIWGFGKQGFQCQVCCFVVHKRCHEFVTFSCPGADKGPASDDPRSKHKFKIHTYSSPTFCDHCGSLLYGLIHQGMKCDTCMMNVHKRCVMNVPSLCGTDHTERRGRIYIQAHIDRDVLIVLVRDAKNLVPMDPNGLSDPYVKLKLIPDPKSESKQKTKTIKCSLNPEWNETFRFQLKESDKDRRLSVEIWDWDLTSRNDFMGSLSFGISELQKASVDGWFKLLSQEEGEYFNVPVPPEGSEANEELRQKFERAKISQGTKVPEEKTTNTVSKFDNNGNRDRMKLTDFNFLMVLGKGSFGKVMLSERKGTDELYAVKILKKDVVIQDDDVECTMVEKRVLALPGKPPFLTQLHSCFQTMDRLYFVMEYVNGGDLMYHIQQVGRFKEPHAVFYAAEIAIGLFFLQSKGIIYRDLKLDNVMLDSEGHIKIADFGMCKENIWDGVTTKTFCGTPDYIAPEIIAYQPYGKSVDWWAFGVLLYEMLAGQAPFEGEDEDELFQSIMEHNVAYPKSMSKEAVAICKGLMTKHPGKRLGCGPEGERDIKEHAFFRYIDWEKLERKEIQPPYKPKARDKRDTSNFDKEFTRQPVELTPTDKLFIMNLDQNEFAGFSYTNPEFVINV

[7] = target: Protein kinase C beta type (Homo sapiens) (UniProt P05771); conditions: at 1 µM
[8] = target: T2, Serine/threonine-protein kinase D1 (Homo sapiens) (UniProt Q15139); conditions: at 0.1 µM
T2 sequence (whole entry): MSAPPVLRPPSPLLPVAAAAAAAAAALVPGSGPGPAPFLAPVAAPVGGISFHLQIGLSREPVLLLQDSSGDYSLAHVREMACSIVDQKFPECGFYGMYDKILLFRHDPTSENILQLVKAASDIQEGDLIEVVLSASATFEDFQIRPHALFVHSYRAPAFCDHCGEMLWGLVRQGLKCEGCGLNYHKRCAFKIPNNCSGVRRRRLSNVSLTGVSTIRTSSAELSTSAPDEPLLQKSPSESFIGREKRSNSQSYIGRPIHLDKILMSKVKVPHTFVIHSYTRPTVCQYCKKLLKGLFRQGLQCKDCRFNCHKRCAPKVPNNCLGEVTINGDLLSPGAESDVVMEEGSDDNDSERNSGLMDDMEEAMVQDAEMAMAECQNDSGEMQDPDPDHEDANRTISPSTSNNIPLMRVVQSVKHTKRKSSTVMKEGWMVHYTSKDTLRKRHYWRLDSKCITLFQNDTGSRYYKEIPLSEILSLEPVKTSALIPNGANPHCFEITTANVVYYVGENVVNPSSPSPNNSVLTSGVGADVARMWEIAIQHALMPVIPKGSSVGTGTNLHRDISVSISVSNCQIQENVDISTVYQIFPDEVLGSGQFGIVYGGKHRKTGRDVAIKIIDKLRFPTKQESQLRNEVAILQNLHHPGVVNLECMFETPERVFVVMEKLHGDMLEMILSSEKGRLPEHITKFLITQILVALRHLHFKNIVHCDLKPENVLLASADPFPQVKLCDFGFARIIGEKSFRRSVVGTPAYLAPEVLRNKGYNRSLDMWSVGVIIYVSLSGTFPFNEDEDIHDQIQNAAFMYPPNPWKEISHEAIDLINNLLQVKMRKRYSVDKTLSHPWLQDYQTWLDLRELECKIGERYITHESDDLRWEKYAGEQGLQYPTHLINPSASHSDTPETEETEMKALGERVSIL

[9] = target: T2, Serine/threonine-protein kinase D1 (Homo sapiens); conditions: at 1 µM
[10] = target: T3, Serine/threonine-protein kinase D2 (Homo sapiens) (UniProt Q9BZL6); conditions: at 0.1 µM
T3 sequence (whole entry): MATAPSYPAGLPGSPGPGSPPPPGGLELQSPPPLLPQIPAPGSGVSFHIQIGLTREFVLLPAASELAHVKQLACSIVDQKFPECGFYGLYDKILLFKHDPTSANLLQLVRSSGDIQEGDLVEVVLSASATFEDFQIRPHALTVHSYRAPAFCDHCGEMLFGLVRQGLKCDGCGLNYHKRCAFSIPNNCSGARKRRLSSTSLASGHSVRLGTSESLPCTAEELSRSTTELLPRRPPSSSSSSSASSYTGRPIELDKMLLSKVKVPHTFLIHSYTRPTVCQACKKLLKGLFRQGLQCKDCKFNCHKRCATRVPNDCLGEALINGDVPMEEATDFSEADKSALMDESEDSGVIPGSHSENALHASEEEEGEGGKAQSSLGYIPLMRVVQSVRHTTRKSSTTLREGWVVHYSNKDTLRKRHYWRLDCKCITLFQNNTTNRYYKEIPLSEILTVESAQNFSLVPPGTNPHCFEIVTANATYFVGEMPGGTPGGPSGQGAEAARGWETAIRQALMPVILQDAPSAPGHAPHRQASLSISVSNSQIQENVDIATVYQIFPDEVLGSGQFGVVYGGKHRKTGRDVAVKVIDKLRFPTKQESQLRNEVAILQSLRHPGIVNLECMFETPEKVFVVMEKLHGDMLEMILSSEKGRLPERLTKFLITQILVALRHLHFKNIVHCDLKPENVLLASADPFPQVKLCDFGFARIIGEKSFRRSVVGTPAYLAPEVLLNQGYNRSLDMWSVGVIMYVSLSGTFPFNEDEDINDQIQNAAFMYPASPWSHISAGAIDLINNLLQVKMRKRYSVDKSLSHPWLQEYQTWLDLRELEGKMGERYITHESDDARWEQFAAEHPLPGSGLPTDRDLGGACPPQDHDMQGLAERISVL

[11] = target: T3, Serine/threonine-protein kinase D2 (Homo sapiens); conditions: at 1 µM
[12] = target: T4, Serine/threonine-protein kinase D3 (Homo sapiens) (UniProt O94806); conditions: at 0.1 µM
T4 sequence (whole entry): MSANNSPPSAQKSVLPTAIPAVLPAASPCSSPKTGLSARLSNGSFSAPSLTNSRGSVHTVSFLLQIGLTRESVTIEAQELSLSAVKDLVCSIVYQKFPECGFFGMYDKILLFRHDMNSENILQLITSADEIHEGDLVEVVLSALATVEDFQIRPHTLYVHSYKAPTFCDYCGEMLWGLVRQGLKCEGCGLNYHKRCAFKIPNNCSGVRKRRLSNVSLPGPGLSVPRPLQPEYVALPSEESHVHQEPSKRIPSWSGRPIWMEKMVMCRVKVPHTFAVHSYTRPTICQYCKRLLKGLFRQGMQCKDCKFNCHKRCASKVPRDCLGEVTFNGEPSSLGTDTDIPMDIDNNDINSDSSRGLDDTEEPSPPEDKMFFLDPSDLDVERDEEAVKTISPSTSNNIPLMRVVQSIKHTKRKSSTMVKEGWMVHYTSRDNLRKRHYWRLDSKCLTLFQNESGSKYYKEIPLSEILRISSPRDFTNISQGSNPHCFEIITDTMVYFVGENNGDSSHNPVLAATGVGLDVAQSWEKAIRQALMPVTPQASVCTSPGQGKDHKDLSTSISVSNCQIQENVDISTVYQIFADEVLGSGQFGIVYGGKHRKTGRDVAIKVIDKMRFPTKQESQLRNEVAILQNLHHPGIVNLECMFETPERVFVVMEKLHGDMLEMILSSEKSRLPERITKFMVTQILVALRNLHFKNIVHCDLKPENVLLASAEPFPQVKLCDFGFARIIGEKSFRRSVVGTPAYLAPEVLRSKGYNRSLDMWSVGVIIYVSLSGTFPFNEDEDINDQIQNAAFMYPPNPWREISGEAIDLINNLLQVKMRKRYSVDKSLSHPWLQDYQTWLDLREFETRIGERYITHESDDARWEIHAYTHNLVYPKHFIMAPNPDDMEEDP

[13] = target: T4, Serine/threonine-protein kinase D3 (Homo sapiens); conditions: at 1 µM
[14] = target: T5, cGMP-dependent protein kinase 1 (Homo sapiens) (UniProt Q13976); conditions: at 0.1 µM
T5 sequence (whole entry): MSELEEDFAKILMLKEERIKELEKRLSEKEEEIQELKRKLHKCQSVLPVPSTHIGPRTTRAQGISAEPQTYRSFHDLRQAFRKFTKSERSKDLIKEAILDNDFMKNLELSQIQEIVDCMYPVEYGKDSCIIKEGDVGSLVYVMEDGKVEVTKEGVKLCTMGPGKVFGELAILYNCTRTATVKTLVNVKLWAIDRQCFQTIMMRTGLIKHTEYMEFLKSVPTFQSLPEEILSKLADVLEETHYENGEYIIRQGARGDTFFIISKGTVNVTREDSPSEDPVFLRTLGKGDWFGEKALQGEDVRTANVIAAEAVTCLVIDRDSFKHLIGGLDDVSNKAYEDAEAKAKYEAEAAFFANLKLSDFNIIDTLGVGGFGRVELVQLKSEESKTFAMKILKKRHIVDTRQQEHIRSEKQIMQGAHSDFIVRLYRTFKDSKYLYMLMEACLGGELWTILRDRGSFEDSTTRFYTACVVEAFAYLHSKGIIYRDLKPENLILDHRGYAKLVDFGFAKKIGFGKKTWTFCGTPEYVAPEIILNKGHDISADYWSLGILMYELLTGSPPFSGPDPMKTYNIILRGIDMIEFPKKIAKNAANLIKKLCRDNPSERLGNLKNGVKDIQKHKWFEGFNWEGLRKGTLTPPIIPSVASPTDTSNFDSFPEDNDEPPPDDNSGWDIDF

[15] = target: T5, cGMP-dependent protein kinase 1 (Homo sapiens); conditions: at 1 µM
[16] = target: T6, cGMP-dependent protein kinase 2 (Homo sapiens) (UniProt Q13237); conditions: at 0.1 µM
T6 sequence (whole entry): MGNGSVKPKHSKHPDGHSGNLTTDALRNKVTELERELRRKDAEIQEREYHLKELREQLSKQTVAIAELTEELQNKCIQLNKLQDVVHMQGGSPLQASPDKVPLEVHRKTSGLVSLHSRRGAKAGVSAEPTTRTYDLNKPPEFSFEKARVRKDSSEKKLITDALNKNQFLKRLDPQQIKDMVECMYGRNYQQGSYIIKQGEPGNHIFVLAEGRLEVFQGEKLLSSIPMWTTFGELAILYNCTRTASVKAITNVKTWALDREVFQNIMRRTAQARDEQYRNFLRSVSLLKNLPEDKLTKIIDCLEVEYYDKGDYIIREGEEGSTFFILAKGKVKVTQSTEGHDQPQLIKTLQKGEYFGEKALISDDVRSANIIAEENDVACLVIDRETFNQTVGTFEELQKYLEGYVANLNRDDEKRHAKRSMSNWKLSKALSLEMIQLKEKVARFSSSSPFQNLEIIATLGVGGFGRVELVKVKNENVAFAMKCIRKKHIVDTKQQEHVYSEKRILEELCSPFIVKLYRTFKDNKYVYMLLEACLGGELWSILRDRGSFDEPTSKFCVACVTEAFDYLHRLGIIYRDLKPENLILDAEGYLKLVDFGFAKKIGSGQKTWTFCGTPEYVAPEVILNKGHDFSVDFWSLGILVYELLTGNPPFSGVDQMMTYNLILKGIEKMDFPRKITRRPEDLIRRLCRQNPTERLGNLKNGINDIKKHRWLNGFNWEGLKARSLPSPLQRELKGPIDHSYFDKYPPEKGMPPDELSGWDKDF

[17] = target: T6, cGMP-dependent protein kinase 2 (Homo sapiens); conditions: at 1 µM
[18] = target: T7, cAMP-dependent protein kinase catalytic subunit PRKX (Homo sapiens) (UniProt P51817); conditions: at 0.1 µM
T7 sequence (whole entry): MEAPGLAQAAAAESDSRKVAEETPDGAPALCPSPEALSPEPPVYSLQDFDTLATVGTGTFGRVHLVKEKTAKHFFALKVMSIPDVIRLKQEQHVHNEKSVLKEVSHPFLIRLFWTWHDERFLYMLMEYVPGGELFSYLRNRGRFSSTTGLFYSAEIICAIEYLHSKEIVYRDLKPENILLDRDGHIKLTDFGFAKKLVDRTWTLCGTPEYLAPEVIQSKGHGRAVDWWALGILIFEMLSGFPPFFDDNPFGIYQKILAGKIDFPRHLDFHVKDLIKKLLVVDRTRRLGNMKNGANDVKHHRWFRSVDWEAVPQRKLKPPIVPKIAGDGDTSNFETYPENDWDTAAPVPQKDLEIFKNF

[19] = target: T7, cAMP-dependent protein kinase catalytic subunit PRKX (Homo sapiens); conditions: at 1 µM
[20] = target: Rho-associated protein kinase 1 (Homo sapiens) (UniProt Q13464); conditions: at 0.1 µM;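 also: values are mean percent inhibition of ROCK1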
Rho-associated protein kinase 1 (Homo sapiens), sequence (Q13464 2-1354 limits assumed): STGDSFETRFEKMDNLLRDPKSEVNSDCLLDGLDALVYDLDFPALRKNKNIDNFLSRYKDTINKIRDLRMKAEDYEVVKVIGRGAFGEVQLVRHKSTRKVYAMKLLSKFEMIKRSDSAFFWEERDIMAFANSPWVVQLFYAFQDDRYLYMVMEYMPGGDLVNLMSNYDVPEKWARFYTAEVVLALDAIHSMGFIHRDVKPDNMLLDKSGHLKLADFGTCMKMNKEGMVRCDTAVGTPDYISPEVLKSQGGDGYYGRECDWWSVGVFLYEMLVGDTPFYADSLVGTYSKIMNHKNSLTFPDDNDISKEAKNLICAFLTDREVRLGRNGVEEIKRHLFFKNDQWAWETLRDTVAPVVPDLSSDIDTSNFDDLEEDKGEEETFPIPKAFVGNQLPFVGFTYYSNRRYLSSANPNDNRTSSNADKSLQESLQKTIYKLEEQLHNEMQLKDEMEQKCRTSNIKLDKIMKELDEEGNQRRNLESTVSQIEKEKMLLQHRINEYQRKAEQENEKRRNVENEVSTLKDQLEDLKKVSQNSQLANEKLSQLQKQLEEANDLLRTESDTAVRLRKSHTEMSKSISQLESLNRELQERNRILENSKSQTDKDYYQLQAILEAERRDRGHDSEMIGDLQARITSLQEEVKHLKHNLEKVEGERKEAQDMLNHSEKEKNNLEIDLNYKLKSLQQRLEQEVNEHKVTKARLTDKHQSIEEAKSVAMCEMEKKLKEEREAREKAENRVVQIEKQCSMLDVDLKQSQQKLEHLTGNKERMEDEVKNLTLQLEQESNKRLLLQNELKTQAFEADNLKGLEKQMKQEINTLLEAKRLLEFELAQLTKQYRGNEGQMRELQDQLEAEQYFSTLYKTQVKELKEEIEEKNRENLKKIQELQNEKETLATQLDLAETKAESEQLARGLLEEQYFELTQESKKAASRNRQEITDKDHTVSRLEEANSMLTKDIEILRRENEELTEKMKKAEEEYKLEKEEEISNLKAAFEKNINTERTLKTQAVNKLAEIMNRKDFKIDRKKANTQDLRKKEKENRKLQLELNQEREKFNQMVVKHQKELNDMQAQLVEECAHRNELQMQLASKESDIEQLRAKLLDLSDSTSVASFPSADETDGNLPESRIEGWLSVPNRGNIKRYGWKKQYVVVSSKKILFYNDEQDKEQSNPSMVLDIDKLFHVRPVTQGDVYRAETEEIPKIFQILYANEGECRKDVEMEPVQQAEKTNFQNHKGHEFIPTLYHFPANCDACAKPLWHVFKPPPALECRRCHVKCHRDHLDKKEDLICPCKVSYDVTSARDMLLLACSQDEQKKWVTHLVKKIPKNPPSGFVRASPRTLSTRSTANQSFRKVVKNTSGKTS

Compound	inhibition [1]	inhibition [2]	inhibition [3]	inhibition [4]	inhibition [5]	inhibition [6]	inhibition [7]	inhibition [8]	inhibition [9]	inhibition [10]	inhibition [11]	inhibition [12]	inhibition [13]	inhibition [14]	inhibition [15]	inhibition [16]	inhibition [17]	inhibition [18]	inhibition [19]	inhibition [20]
CS(=O)(=O)Nc1ccc(-c2ccc3c(NC(=O)C4CC4)n[nH]c3c2)cc1	4.43%	0.75%	3.13%	1.56%	-0.36%	1.18%	1.78%	2.7%	4.68%	3.14%	5.01%	3.46%	6.13%	2.24%	3.26%	1.29%	2.97%	1.03%	-0.97%	0.87%
COc1cc(N2CCN(C(C)C)CC2)ccc1Nc1nc(Nc2cccc(F)c2C(=O)O)c2cc[nH]c2n1	5.49%	0.72%	0.65%	2.48%	3.08%	1.66%	2.08%	3.89%	6.58%	3.65%	4.66%	4.61%	4.8%	1.6%	5.7%	1.77%	3.84%	1.23%	2.86%	0.41%
COc1ccccc1-c1cc(/C=C2\C(=O)Nc3ncc(Br)cc32)cc(Br)c1O	2.98%	0.64%	2.57%	1.61%	1.73%	2.24%	0.81%	3.57%	6.42%	4.74%	6.48%	5.02%	6.21%	2.01%	5.3%	1.73%	5.97%	0.16%	0.16%	0.21%
CC1(C)CC(n2cnc(-c3ccc(F)cc3)c2-c2ccnc(N)n2)CC(C)(C)N1	1.2%	0.48%	0.2%	0.49%	1.27%	1.08%	4.59%	0.74%	3.49%	1.47%	3.58%	1.4%	3.8%	0.62%	2.53%	1.24%	2.55%	0.98%	2.76%	1.34%
COc1cc2c(cc1Nc1nc(Nc3cccc(F)c3C(N)=O)c3cc[nH]c3n1)N(C(=O)CN1CCN(C(C)C)CC1)CC2	3.85%	-0.63%	-1.02%	2.08%	5.05%	1.31%	2.64%	4.89%	12.4%	4.84%	8.82%	3.64%	8.43%	4.61%	10.1%	3.86%	5.6%	2.44%	2.36%	0.72%
